# Of roughly 7,900 targets only a part is listed; those with a hit were picked by preference. About 0.6% of all pairs of compound and target were hits. A number with no mark means an inactive call.
# Legend:
# Test in all cases: log2 fold change, soluble protein after heating vs DMSO (PISA); higher = thermal stabilisation; K562 cells, 10 uM, 30 min; active = over 0.2 and 3.5 SD of the protein, either way, in both replicates (recomputed)
# [1] = target: AAGAB (UniProt Q6PD74)
# How it was run: (§1)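 Aliquots of K562 cells (2×10^6 cells/mL) treated with 10 μM compound for 30 min were heated for 3 min over 48°C-58°C. After pooling and extraction in PBS with 0.5% NP-40 at 4°C, soluble protein from a 21,000xg, 90 min spin was quantified by TMTpro 16plex LC-MS/MS with channel sums equalised. Thermal stability is expressed against control samples, from duplicates, as a log2 fold change.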
# [2] = target: AAK1 (UniProt A0A096LP25)
# How it was run: as §1
# [3] = target: AAK1 (UniProt Q2M2I8)
# Chain of AAK1 (UniProt Q2M2I8) (Q2M2I8 whole entry, looked up): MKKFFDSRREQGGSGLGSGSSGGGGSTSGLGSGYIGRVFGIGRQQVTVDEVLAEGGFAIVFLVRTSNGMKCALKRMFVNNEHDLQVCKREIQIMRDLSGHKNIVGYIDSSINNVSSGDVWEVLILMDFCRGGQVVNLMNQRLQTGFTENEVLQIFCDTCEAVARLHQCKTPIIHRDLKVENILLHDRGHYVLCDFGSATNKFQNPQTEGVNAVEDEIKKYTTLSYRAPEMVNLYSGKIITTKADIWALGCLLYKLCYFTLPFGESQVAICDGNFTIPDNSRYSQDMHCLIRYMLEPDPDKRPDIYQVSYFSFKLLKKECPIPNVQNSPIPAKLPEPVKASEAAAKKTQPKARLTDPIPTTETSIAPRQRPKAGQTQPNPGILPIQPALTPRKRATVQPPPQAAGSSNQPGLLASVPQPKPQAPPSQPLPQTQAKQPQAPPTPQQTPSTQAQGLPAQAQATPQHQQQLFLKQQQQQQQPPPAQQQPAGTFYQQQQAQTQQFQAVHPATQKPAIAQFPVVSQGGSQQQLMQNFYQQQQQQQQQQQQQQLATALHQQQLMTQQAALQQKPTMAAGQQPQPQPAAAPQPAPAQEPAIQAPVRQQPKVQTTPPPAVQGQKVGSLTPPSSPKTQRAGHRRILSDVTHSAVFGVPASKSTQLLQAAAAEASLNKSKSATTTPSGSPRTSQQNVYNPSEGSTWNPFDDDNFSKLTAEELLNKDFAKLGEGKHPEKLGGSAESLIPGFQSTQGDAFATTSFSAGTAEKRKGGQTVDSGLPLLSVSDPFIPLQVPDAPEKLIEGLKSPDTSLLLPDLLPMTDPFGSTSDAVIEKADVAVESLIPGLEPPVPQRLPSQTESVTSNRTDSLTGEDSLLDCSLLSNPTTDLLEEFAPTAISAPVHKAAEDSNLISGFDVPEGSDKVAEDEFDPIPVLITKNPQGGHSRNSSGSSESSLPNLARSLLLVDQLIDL
# How it was run: as §1
# Chain of AAGAB (Q6PD74 whole entry, looked up): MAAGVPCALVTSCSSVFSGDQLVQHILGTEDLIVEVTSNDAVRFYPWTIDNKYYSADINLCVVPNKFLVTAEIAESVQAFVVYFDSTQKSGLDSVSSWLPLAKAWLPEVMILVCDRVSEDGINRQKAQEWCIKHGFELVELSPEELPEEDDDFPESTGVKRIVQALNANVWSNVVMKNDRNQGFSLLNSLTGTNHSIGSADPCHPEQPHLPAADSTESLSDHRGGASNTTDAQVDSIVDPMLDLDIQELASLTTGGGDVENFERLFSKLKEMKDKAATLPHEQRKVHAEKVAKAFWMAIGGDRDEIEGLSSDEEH
SMILES,log2 fold change [1],log2 fold change [2],log2 fold change [3]
Cc1ncc(-c2ccnc(Nc3ccc(S(C)(=O)=O)cc3)n2)n1C(C)C,0.008,0.028,0.219
Cc1ccc(NC(=O)c2cccc(C(C)(C)C#N)c2)cc1Nc1ccc2ncn(C)c(=O)c2c1,-0.153,-0.131,0.01
CN1CCC(CNc2ccc3ncc(-c4cccc(OC(F)(F)F)c4)n3n2)CC1,-0.228,0.332,0.27
Cc1cccc(CC(=O)N2CCc3c2ccc(-c2cn(C)c4ncnc(N)c24)c3F)n1,0.016,-0.017,-0.048
COc1cccc2cc(-c3nc([C@H]4CC[C@H](C(=O)O)CC4)n4ncnc(N)c34)[nH]c12,-0.045,0.129,0.022
Cc1ccc(C(=O)N(CCCN)[C@@H](c2nc3cc(Cl)ccc3c(=O)n2Cc2ccccc2)C(C)C)cc1 [ispinesib],-0.017,0.011,0.091
CN1CC[C@H](c2c(O)cc(O)c3c(=O)cc(-c4ccccc4Cl)oc23)[C@H](O)C1 [alvocidib],0.008,-0.009,0.025
C[C@@H](N)c1ccc(C(=O)Nc2ccnc3[nH]ccc23)cc1,0.084,0.365,0.412 (active)
O=C(Nc1nc2ccccc2n1CCN1CCOCC1)c1cccc([N+](=O)[O-])c1 [IRAK-1-4 Inhibitor I],-0.016,-0.063,-0.085
Cn1cc(-c2ccc3nnc(C(F)(F)c4ccc5ncccc5c4)n3n2)cn1,-0.121,-0.079,-0.086
Cn1c2cc(S(C)=O)sc2c2cnn(Cc3cccc(N)c3)c(=O)c21 (centres undefined),0.125,-0.073,-0.108
CON(C)C(=O)N1N=C(c2cc(F)ccc2F)S[C@@]1(CCCN)c1ccccc1 [filanesib],0.041,-0.01,-0.108
O=C(O)c1ccc2c(c1)nc(Nc1cccc(Cl)c1)c1ccncc12 [silmitasertib],0.071,-0.072,0.153
O=C1NC(=O)/C(=C\c2ccc3nccnc3c2)S1,0.027,0.107,0.033
O=C1NC(=O)C(c2cnc3ccccn23)=C1c1cn2c3c(cc(F)cc13)CN(C(=O)N1CCCCC1)CC2,-0.109,-0.159,0.238
CNC(=O)c1ccccc1Nc1nc(Nc2ccc(N3CCOCC3)cc2OC)ncc1Cl,0.112,0.333,0.281
Cc1nc(Nc2ncc(C(=O)Nc3c(C)cccc3Cl)s2)cc(N2CCN(CCO)CC2)n1 [dasatinib],-0.161,-0.18,-0.203
CC(=O)c1cnc2ccc(-c3cc(Cl)c(O)c(Cl)c3)nc2c1N[C@H]1CC[C@H](CN(C)C)CC1,0.077,0.319,0.366
c1cc(OCCN2CCCCC2)cc(-c2n[nH]c3ccc(-c4nnc[nH]4)cc23)c1,-0.158,0.142,0.052
CC(C)(C)Cn1c(N)nc2ccc(-c3[nH]c(C(C)(C)C)nc3-c3ccc(F)cc3)nc21 [ralimetinib],0.065,-0.01,0.04
Cc1cc(Nc2cc(N3CCN(C)CC3)nc(Sc3ccc(NC(=O)C4CC4)cc3)n2)n[nH]1 [tozasertib],0.029,0.152,0.211
O=C(Nc1cccc(Nc2ncc(Br)c(NCCc3cnc[nH]3)n2)c1)N1CCCC1,0.067,0.255,0.265
CC(C)(O)CC(=O)NCCn1ccc2ncnc(Nc3ccc(Oc4cccc(C(F)(F)F)c4)c(Cl)c3)c21,-0.146,-0.034,0
Cc1ccc2c(=O)c3ccccc3n(CCCN)c2c1C,-0.003,-0.044,-0.017

SMILES,log2 fold change [1],log2 fold change [2],log2 fold change [3]
FC(F)(F)c1ccc(/C=C/c2nc(COc3ccc(CCCCn4ccnn4)cc3)co2)cc1 [mubritinib],0.017,-0.124,-0.066
CCCS(=O)(=O)Nc1ccc(F)c(C(=O)c2c[nH]c3ncc(-c4ccc(Cl)cc4)cc23)c1F [vemurafenib],-0.012,-0.016,0.147
NC(=O)c1ccc2nc(-c3ccc(Oc4ccc(Cl)cc4)cc3)[nH]c2c1,-0.068,0.02,0.005
CNCc1ccc(-c2[nH]c3cc(F)cc4c3c2CCNC4=O)cc1 [rucaparib],0.055,0.007,-0.013
CO[C@H]1C[C@@H]2CC[C@@H](C)[C@@](O)(O2)C(=O)C(=O)N2CCCC[C@H]2C(=O)O[C@H]([C@H](C)C[C@@H]2CC[C@H](n3cnnn3)[C@H](OC)C2)CC(=O)[C@H](C)/C=C(\C)[C@@H](O)[C@@H](OC)C(=O)[C@H](C)C[C@H](C)/C=C/C=C/C=C/1C [zotarolimus],-0.093,-0.095,-0.004
C/C(=N\NC(=O)c1cccc(S(=O)(=O)N2CCOCC2)c1)c1cc(Cl)ccc1O,0.088,-0.092,-0.055
COc1cc(C(=O)O)ccc1NC(=O)[C@@H]1N[C@@H](CC(C)(C)C)[C@](C#N)(c2ccc(Cl)cc2F)[C@H]1c1cccc(Cl)c1F [idasanutlin],-0.053,-0.077,-0.129
CNc1nc(-c2ccc3c(N)n[nH]c3c2)cc(N2C[C@@H](C(=O)NC3CCCCC3)CC[C@H]2C)n1,-0.084,0.244,0.252
CN1CCN(CCOc2cc(OC3CCOCC3)c3c(Nc4c(Cl)ccc5c4OCO5)ncnc3c2)CC1 [saracatinib],0.168,0.147,0
COC(=O)[C@H](CCSC)NC(=O)c1ccc(NC[C@@H](N)CS)cc1-c1ccccc1,-0.029,0.023,-0.044
COc1cc2ncnc(Nc3ccc(F)c(Cl)c3)c2cc1OCCCN1CCOCC1 [gefitinib],-0.027,-0.049,-0.097
Cc1cn(-c2cc(NC(=O)c3ccc(C)c(Nc4nccc(-c5cccnc5)n4)c3)cc(C(F)(F)F)c2)cn1 [nilotinib],-0.077,-0.084,0.027
NC(=O)Nc1cc(-c2cccc(F)c2)sc1C(=O)N[C@H]1CCCNC1,-0.071,0.318,0.28
CCCc1cc(C)[nH]c(=O)c1CNC(=O)c1cc(-c2ccnc(N3CCN(C)CC3)c2)cc2c1cnn2C(C)C,-0.02,-0.026,0.08
CC(C)C[C@@H](C=O)NC(=O)[C@H](CC(C)C)NC(=O)[C@H](CC(C)C)NC(=O)OCc1ccccc1,0,0.065,-0.061
O=C1NC(=NCc2cccs2)S/C1=C\c1ccc2ncccc2c1,-0.059,0.234,0.339
CCN(CCCOc1ccc2c(Nc3cc(CC(=O)Nc4cccc(F)c4)[nH]n3)ncnc2c1)CCOP(=O)(O)O [barasertib],0.068,-0.004,-0.034
CN1CCc2c(c3ccccc3n2Cc2ccc(C(=O)NO)cc2)C1 [Tubastatin A],0.016,-0.05,0.003
CCn1cc(-c2ccnc3[nH]c(-c4cccc(CN(C)C)c4)cc23)c(-c2ccc(NC(=O)N(C)C)cc2)n1,-0.018,-0.031,-0.141
COC(=O)N[C@@H](C)CNc1nccc(-c2cn(C(C)C)nc2-c2cc(Cl)cc(NS(C)(=O)=O)c2F)n1 [encorafenib],0.045,0.033,-0.047
CNC(=O)c1ccc(Nc2ncc(C(F)(F)F)c(NCc3nccnc3N(C)S(C)(=O)=O)n2)cc1 [defactinib],-0.187,0.037,-0.106
CS(=O)(=O)N1CCN(Cc2cc3nc(-c4cccc5[nH]ncc45)nc(N4CCOCC4)c3s2)CC1 [pictilisib],0.039,0.16,0.087
Cc1cc(SCc2sc(-c3ccc(C(F)(F)F)cc3)nc2C)ccc1OCC(=O)O,0.051,-0.048,0.096
CC(C)c1cnn2c(NCc3ccccc3)cc(NCCCCCCN)nc12,-0.099,-0.145,-0.043

# Reference: the supplement of paper PMC10849652
